This is an account of results in PubChem BioAssay AID2284378 (EPA ToxCast).

Records with an inconclusive call do not appear. Activity calls are given as the source filed them. How the source made its calls: active means hit-call score of the fitted dose curve at least 0.9, where 1 is the maximum; inconclusive means response in the unintended direction; inactive means score below 0.9.

The test system of this assay is frog Retinoid X Receptor beta (RXRb), gene 394278. The assay is described as follows: ATG_frRXRb_EcoTox2: Attagene TRANS-FACTORIAL EcoTox-2 HepG2 Assay for frog Retinoid X Receptor beta (RXRb). The protocol:
ATG_EcoTox2 is a cell-based, multiplexed assay created by modifying the existing Attagene TRANS-FACTORIAL system to include a panel of nuclear receptors from some or all the following species: human (Homo sapiens), african clawed frog (Xenopus laevis), rainbow trout (Oncorhynchus mykiss), japanese medaka (Oryzias latipes), and zebrafish (Danio rerio). The ECOTOX2-FACTORIAL format uses HepG2, a human liver cell line, with measurements taken at 24 hours after chemical dosing in a 24-well plate. ATG_frRXRb_EcoTox2 is one of 29 assay components calculated in the ATG_EcoTox2 assay. It is designed to make measurements of mRNA induction, a form of inducible reporter, as detected with fluorescence intensity signals by Reverse transcription polymerase chain reaction (RT-PCR) and Capillary electrophoresis technology.The assay endpoint ATG_frRXRb_EcoTox2 was analyzed in the positive analysis fitting direction relative to DMSO as the negative control and baseline of activity. Using a type of inducible reporter, measures of mRNA for gain-of-signal activity can be used to understand the reporter gene at the transcription factor-level as they relate to the gene RXRb. Furthermore, this assay endpoint can be referred to as a primary readout, because this assay has produced multiple assay endpoints where this one serves a reporter gene function. […]
Human liver HepG2 cells are transiently transfected with multiple reporter transcription units (MRTUs) in 6-well plates using FuGene 6 reagent (Roche; 3 ml FuGene/1 mg DNA). […] A major difference between the CIS and TRANS system is that in CIS activities of endogenous TFs are measured, whereas the TRANS assay evaluates changes in activities of exogenous, chimeric NR-Gal4 proteins. […] The fragments were purified using Qiaquick PCR columns (Qiagen), analyzed on an ABI 3130xL genetic analyzer (Applied Biosystems) with peak positions identified by using a set of X-rhodamine (ROX)-labeled MapMarker1000 molecular weight standards (BioVentures). […]
By AC50 is commonly meant the midpoint of the concentration-response curve, whichever way the signal moves. For `CCCCOCN(C(=O)CCl)c1c(CC)cccc1CC`, the AC50 was 38.5 µM (active).

Turning to `O=C(O)C(F)(F)C(F)(F)C(F)(F)C(F)(F)C(F)(F)C(F)(F)C(F)(F)F`, the AC50 was 30 µM (active).

Regarding `[Cl][Sn]([c]1ccccc1)([c]1ccccc1)[c]1ccccc1`, the AC50 is 0.0888 µM (active).
